Data taken from PubChem BioAssay (NCI).
This is part of a sample that, as a whole, favours compounds with a hit. Of some 79,000 tested, about 15% had one in any assay. Calls of active or inactive are those of the source. Rule as the data show it: active = growth inhibition above about 70%; inactive = the rest.

Tests used:
[1] = NCI Yeast Anticancer Drug Screen. Data for the wt2 strain (AID 169);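 also: 0% = growth of vehicle-treated yeast cultures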; settings: S. cerevisiae wt2 strain growth inhibition, active compounds read high
In short: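 Compound exposure of yeast; growth compared with vehicle controls; inhibition reported.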

[2] = NCI Yeast Anticancer Drug Screen. Data for the mlh1 strain (AID 171);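 also: 0% = growth of vehicle-treated control cultures of the same strain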; settings: S. cerevisiae mlh1 strain growth inhibition, active compounds read high
In short: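 Compounds are applied to a genetically altered yeast strain, and its growth is compared with that of vehicle-treated cultures to give percent inhibition.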

[3] = NCI Yeast Anticancer Drug Screen. Data for the sgs1 strain (AID 173);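 also: 0% = growth of vehicle-only control cultures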; settings: S. cerevisiae sgs1 mutant, active compounds read high
In short: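 Compounds applied to genetically altered yeast; growth compared with vehicle-treated cultures to give % inhibition.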

[4] = NCI Yeast Anticancer Drug Screen. Data for the mlh1 rad18 strain (AID 175); settings: S. cerevisiae mlh1 rad18 strain growth inhibition, active compounds read high
In short: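 Cells of a genetically altered yeast strain, deficient in DNA damage repair, were treated with compound. Their growth was then compared with that of vehicle-treated cultures to give inhibition.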

[5] = NCI Yeast Anticancer Drug Screen. Data for the rad18 strain (AID 177); settings: S. cerevisiae rad18 mutant growth inhibition, active compounds read high
In short: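 Compounds are applied to a repair-deficient yeast strain, and growth is compared with that of vehicle-treated cultures to give percent inhibition.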

[6] = NCI Yeast Anticancer Drug Screen. Data for the rad52 strain (AID 147);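 also: 0% = growth of vehicle-treated control cultures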; settings: S. cerevisiae rad52 mutant growth inhibition, active compounds read high
In short: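 DNA repair-defective yeast; compound exposure; growth scored against vehicle controls.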

[7] = NCI Yeast Anticancer Drug Screen. Data for the wt1 strain (AID 149);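 also: 0% = growth of vehicle-treated wt1 cultures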; settings: S. cerevisiae wt1 strain (SPY 50644) growth inhibition, active compounds read high
In short: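 Measured: growth of wt1 yeast under compound versus vehicle treatment, reported as inhibition.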

[8] = NCI Yeast Anticancer Drug Screen. Data for the rad50EPP+ strain (AID 151);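 also: 0% = growth of vehicle-treated control cultures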; settings: S. cerevisiae rad50 mutant strain, active compounds read high
In short: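 rad50EPP+ yeast treated with test compounds. Readout: growth vs vehicle control.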

[9] = NCI Yeast Anticancer Drug Screen. Data for the mgt1 strain (AID 153); settings: S. cerevisiae mgt1 mutant growth inhibition, active compounds read high
In short: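 Growth inhibition relative to vehicle controls was scored for the mgt1 yeast strain after compound exposure.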

[10] = NCI Yeast Anticancer Drug Screen. Data for the rad50 strain (AID 155);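 also: 0% = growth of vehicle-only cultures of the same strain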; settings: S. cerevisiae rad50 strain growth inhibition, active compounds read high
In short: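 Growth of the mutant yeast was measured after compound exposure and referenced to vehicle-treated cultures.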

[11] = NCI Yeast Anticancer Drug Screen. Data for the mec2-1 strain (AID 157); settings: S. cerevisiae mec2-1 strain, active compounds read high
In short: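 Growth inhibition is read against vehicle-treated controls after compound exposure of the mec2-1 yeast strain, which is defective in DNA damage repair or cell cycle control.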

[12] = NCI Yeast Anticancer Drug Screen. Data for the rad14 strain (AID 159);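 also: 0% = growth of vehicle-treated control cultures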; settings: S. cerevisiae rad14 strain growth inhibition, active compounds read high
In short: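 Here, inhibition of yeast growth was measured after compound exposure, using a strain with a genetic defect in DNA damage repair and vehicle-treated cultures as the reference.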

[13] = NCI Yeast Anticancer Drug Screen. Data for the sgs1 mgt1 strain (AID 161);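 also: 0% = growth of cultures given vehicle only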; settings: S. cerevisiae sgs1 mgt1 strain, active compounds read high
In short: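 This yeast growth screen uses a strain with defined DNA-repair lesions; compound-treated growth is compared with vehicle-treated growth.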

[14] = NCI Yeast Anticancer Drug Screen. Data for the CLN2oe strain (AID 163);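 also: 0% = growth of vehicle-only control cultures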; settings: S. cerevisiae CLN2oe strain, active compounds read high
In short: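 Compound-treated yeast; growth vs vehicle ctrl = % inhibition. Genetically altered strain (cell-cycle control).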

[15] = NCI Yeast Anticancer Drug Screen. Data for the cln2 rad14 strain (AID 165);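 also: 0% = growth equal to vehicle treated cultures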; settings: S. cerevisiae cln2 rad14 strain, active compounds read high
In short: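 Growth inhibition, relative to vehicle-treated controls, is the read-out. The test organism is a yeast strain with defined genetic alterations, cln2 rad14.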

[16] = NCI Yeast Anticancer Drug Screen. Data for the bub3 strain (AID 167); settings: S. cerevisiae bub3 mutant strain, active compounds read high
In short: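 Whole-cell yeast assay. The mutant strain was incubated with compounds, and growth inhibition was determined by comparison with vehicle-treated cells.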

[17] = at 5.0 µM (retest, dose inferred, filed as 0.5)
[18] = at 50.0 µM (retest, dose inferred, filed as 5.0)

Measured: growth inhibition

Cn1c(=O)c2ccccc2c2ccccc21
inactive: [1]; at 1.2 µM -1% | [1]; at 3.7 µM -1% | [1]; at 11.0 µM -2% | [1]; at 33.0 µM 21% | [1]; at 100.0 µM 50% | [2]; at 1.2 µM 8% | [2]; at 3.7 µM -5% | [2]; at 11.0 µM 4% | [2]; at 33.0 µM 46% | [2]; at 100.0 µM 59% | [3]; at 1.2 µM -2% | [3]; at 3.7 µM -1% | [3]; at 11.0 µM -2% | [3]; at 33.0 µM 43% | [3]; at 100.0 µM 66% | [4]; [17] -114% | [4]; [18] 36% | [5]; at 1.2 µM 2% | [5]; at 3.7 µM 5% | [5]; at 11.0 µM 31%
active: [4]; at 50.0 µM 96.3% | [5]; at 33.0 µM 83% | [5]; at 100.0 µM 91%

CCOc1ccc2c(c1)c(CC(=O)O)cn2C
inactive: [6]; at 1.2 µM 0% | [6]; at 3.7 µM 7% | [6]; at 11.0 µM 20% | [6]; at 33.0 µM 60% | [7]; at 1.2 µM -4% | [7]; at 3.7 µM -3% | [7]; at 11.0 µM 3% | [7]; at 33.0 µM 28% | [7]; at 100.0 µM 54% | [8]; at 1.2 µM 6% | [8]; at 3.7 µM 27% | [9]; at 1.2 µM -3% | [9]; at 3.7 µM -6% | [9]; at 11.0 µM 1% | [9]; at 33.0 µM 18% | [9]; at 100.0 µM 51% | [10]; at 1.2 µM -6% | [10]; at 3.7 µM 7% | [10]; [17] -74% | [10]; at 11.0 µM 48% | [10]; at 50.0 µM 32.8% | [11]; at 1.2 µM 1% | [11]; at 3.7 µM -2% | [11]; [17] -40% | [11]; at 11.0 µM -7% | [11]; at 33.0 µM 27% | [11]; [18] 3% | [11]; at 50.0 µM 38.6% | [11]; at 100.0 µM 48% | [12]; at 1.2 µM 4% | [12]; at 3.7 µM 7% | [12]; at 11.0 µM 20% | [12]; at 33.0 µM 57% | [13]; [17] -38% | [13]; [18] 63% | [13]; at 50.0 µM 23.4% | [14]; at 1.2 µM -3% | [14]; at 3.7 µM -1% | [14]; at 11.0 µM 6% | [14]; at 33.0 µM 24% | [14]; at 100.0 µM 40% | [15]; [17] -47% | [15]; [18] -21% | [15]; at 50.0 µM 18.8% | [16]; at 1.2 µM -10% | [16]; at 3.7 µM 0% | [16]; [17] -49% | [16]; at 11.0 µM 12% | [16]; at 33.0 µM 50% | [1]; at 1.2 µM -3% | [1]; at 3.7 µM -3% | [1]; at 11.0 µM -3% | [1]; at 33.0 µM 16% | [1]; at 100.0 µM 61% | [2]; at 1.2 µM 5% | [2]; at 3.7 µM -4% | [2]; at 11.0 µM 13% | [2]; at 33.0 µM 42% | [3]; at 1.2 µM -1% | [3]; at 3.7 µM -3% | [3]; at 11.0 µM 21% | [3]; at 33.0 µM 63% | [4]; [17] -81% | [5]; at 1.2 µM 3% | [5]; at 3.7 µM 5% | [5]; at 11.0 µM 26% | [5]; at 33.0 µM 57%
active: [6]; at 100.0 µM 85% | [8]; at 11.0 µM 71% | [8]; at 33.0 µM 94% | [8]; at 100.0 µM 97% | [10]; at 33.0 µM 92% | [10]; [18] 94% | [10]; at 100.0 µM 98% | [12]; at 100.0 µM 75% | [16]; [18] 81% | [16]; at 50.0 µM 79.8% | [16]; at 100.0 µM 87% | [2]; at 100.0 µM 75% | [3]; at 100.0 µM 89% | [4]; [18] 92% | [4]; at 50.0 µM 88.2% | [5]; at 100.0 µM 87%

O=[N+]([O-])c1ccc([N+]2=NC(c3ccccc3)=NN(c3ccccc3)C2)cc1
inactive: [6]; at 1.2 µM 8% | [6]; at 3.7 µM 11% | [6]; at 11.0 µM 10% | [6]; at 33.0 µM 14% | [6]; at 100.0 µM 56% | [7]; at 1.2 µM 3% | [7]; at 3.7 µM 5% | [7]; at 11.0 µM 4% | [7]; at 33.0 µM 3% | [7]; at 100.0 µM 51% | [8]; at 1.2 µM 6% | [8]; at 3.7 µM 12% | [8]; at 11.0 µM 21% | [8]; at 33.0 µM 22% | [8]; at 100.0 µM 20% | [9]; at 1.2 µM 6% | [9]; at 3.7 µM 5% | [9]; at 11.0 µM 7% | [9]; at 33.0 µM 21% | [10]; at 1.2 µM 5% | [10]; at 3.7 µM -6% | [10]; [17] 1% | [10]; at 11.0 µM -9% | [10]; at 33.0 µM 15% | [10]; [18] 30% | [10]; at 50.0 µM 67.3% | [10]; at 100.0 µM 63% | [11]; at 1.2 µM -2% | [11]; at 3.7 µM -2% | [11]; [17] -9% | [11]; at 11.0 µM 0% | [11]; at 33.0 µM 9% | [11]; [18] 6% | [11]; at 50.0 µM 18.4% | [11]; at 100.0 µM 42% | [12]; at 1.2 µM 4% | [12]; at 3.7 µM 8% | [12]; at 11.0 µM 20% | [12]; at 33.0 µM 44% | [13]; [17] -1% | [13]; [18] 17% | [14]; at 1.2 µM -5% | [14]; at 3.7 µM -3% | [14]; at 11.0 µM -2% | [14]; at 33.0 µM 2% | [14]; at 100.0 µM 40% | [15]; [17] 9% | [15]; [18] 20% | [15]; at 50.0 µM 21.4% | [16]; at 1.2 µM -2% | [16]; at 3.7 µM 0% | [16]; [17] 10% | [16]; at 11.0 µM 12% | [16]; at 33.0 µM 30% | [1]; at 1.2 µM 0% | [1]; at 3.7 µM 2% | [1]; at 11.0 µM 1% | [1]; at 33.0 µM 11% | [2]; at 1.2 µM 1% | [2]; at 3.7 µM 4% | [2]; at 11.0 µM 6% | [2]; at 33.0 µM 19% | [3]; at 1.2 µM 0% | [3]; at 3.7 µM 1% | [3]; at 11.0 µM 2% | [3]; at 33.0 µM 28% | [4]; [17] -2% | [4]; [18] 48% | [5]; at 1.2 µM 3% | [5]; at 3.7 µM 4% | [5]; at 11.0 µM 2% | [5]; at 33.0 µM 11%
active: [9]; at 100.0 µM 95% | [12]; at 100.0 µM 93% | [13]; at 50.0 µM 74.5% | [16]; [18] 91% | [16]; at 50.0 µM 78% | [16]; at 100.0 µM 87% | [1]; at 100.0 µM 95% | [2]; at 100.0 µM 93% | [3]; at 100.0 µM 91% | [4]; at 50.0 µM 80.5% | [5]; at 100.0 µM 70%
